Rows were chosen to be rich in hits. Some 7.9% of all compounds tested hit in one or more screens of this group.
Lassa entry inh: qHTS for Inhibitors of binding or entry into cells for Lassa Virus. Lassa virus pseudotype entry inhibition, cell reporter. Potency, µM (series often up to 37.9 µM), for the others: at the highest dose activity change, negative = inhibition, usual class: inhibitors. 300,000 tested, 1.2% active; calls by dose curve; tested in HEK293 cells; further: potency means the concentration at half of the fitted maximal effect; nearly all actives have a fitted effect of over 50% in size
FMDV antiviral: High Throughput Screening for Foot and Mouth Disease Virus Antivirals. FMDV antiviral cell-based qHTS. Potency, µM (doses to about 57.9 µM), without a hit: at the top dose activity change, negative = inhibition, actives largely listed as inhibitors. 410,000 tested, 1.2% active; calls by dose curve; tested in HEK293T cells; further: read-out not given here; potency means the concentration at half of the fitted maximal effect; nearly all actives have a fitted effect of over 45% in size
HCV inhibitor: qHTS Assay for Inhibitors of Hepatitis C Virus (HCV) | Huh7.5.1 HCVcc-Cre infection, luciferase reporter, 44 h | AID 651820, 2012 | 340,000 tested, 3.4% active | Potency, µM (highest dose often 41.8 µM), for inactives: at the highest dose activity change, negative = inhibition, usual class: inhibitors; active means well fitted inhibition curve with a large enough effect; inconclusive means small, poorly fitted or top-dose-only effect, or another doubt; inactive means no such curve, though single readings can be large or run the other way; further: potency means the concentration at half of the fitted maximal effect
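HCVcc-Cre virus at an moi near 0.5 was added right after compound to cells cultured 4 h from seeding (1,000 cells/well). Luciferase activity was determined 44 h later, 15 min after substrate addition at RT.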
HCMV antiviral: qHTS Assay for inhibitors of the human cytomegalovirus (HCMV); HFF cells, HCMV-luciferase reporter, 72 h; hits give low values; activity change, negative = inhibition, % at 57.5 µM; 410,000 tested, 4.5% active; in the data active means activity change below about -60%; inconclusive means no clear call, values can overlap the other calls; inactive means above about -39%
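Cell-based, HFFs, 1000 cells/well, 16 h 37C; cpds in DMSO + HCMV-luc, MOI 1 PFU/cell; 72 h 37C; OneGlo luminescence after 5 min RT; norm. to buffer vs Salinomycin 10uM.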
Marburg entry inh: qHTS for inhibitors of binding or entry into cells for Marburg Virus | Marburg virus pseudotyped entry inhibition, cell reporter | Potency, µM (series often up to 37.8 µM), for the others: at the highest dose activity change, negative = inhibition, hits mostly inhibitors | 300,000 tested, 1.8% active | AID 540276, 2011; calls by dose curve; tested in HEK293 cells; further: potency means the concentration at half of the fitted maximal effect
Active calls of the source: *; ? = inconclusive; · = not tested or not shown; [ ] = another dose, or the depositor's remark. On the % scale 0 is the no-effect control and ±100 the full control effect.

SMILES	Lassa entry inh	FMDV antiviral	HCV inhibitor	HCMV antiviral	Marburg entry inh
COc1ccccc1OCC(=O)N(Cc1nc(-c2ccc(Cl)cc2)no1)C(C)C	·	-15.3%	?	14.5	·
Cc1nn2cc(-c3ccc(Cl)cc3)nc2s1	?	22.3%	-6.9%	-29.0	?
COc1ccc(/C=N/Nc2cc(N3CCOCC3)ncn2)c(OC)c1	·	-11.9%	5.8%	8.6	·
Cn1ncc(Cl)c1C(=O)N1CCN(c2cccc(Cl)c2)CC1	?	-21.8%	?	9.1	?
O=C1CCCC2=C1[C@H]1O[C@](CCCCN3C(=O)c4ccccc4C3=O)(Cc3ccccc31)O2	·	·	·	·	-1.7%[14.2 µM]
O=C(N/N=C/c1ccc(O)c(O)c1O)/C(=C/c1ccc([N+](=O)[O-])cc1)NC(=O)c1ccccc1	-12.9%	-28.7%	6.31µM*	22.7	-23.8%
COCCNC(=O)C(c1ccc(C)o1)N(C(=O)c1snc(C(N)=O)c1N)c1cc(C)cc(C)c1 (centres undefined)	?	·	-9.5%	-78.5*	1.1%
CCN(CC)c1ccc(C(=O)OCC(=O)NC2CCCCC2C)cc1 (centres undefined)	-21.2%	-21.4%	-23.5%	-9.7	-2.7%[46.1 µM]
COc1cccc(-c2ccc(O)c(CNCc3cccc(OC)c3OC)c2)n1	·	-2.9%	·	·	·
COc1ccc(C2CC(C(F)(F)F)n3nc(C(=O)NCc4cn(C)nc4C)c(Cl)c3N2)cc1 (centres undefined)	-23.1%	·	?	-72.0*	?
Cc1ccc2c(c1)c(=O)c(S(=O)(=O)c1ccc(F)cc1)cn2CC(=O)Nc1ccc2c(c1)OCO2	1.3%[46.1 µM]	22.3%	·	-9.9	-21.8%[46.1 µM]
COc1ccc(OC)c(CCNC(=O)c2ccc3[nH]c(C)c(C)c3c2)c1	?	-19.3%	·	0.0	·
Cc1ccc(O)c(Nc2c3ccccc3nc3ccccc23)c1	?	?	10µM*	-35.7	?
CN(c1ccccc1)S(=O)(=O)c1cccc(NC(=O)CSc2ncn[nH]2)c1	?	35.5µM*	?	-68.2*	?
COC(=O)c1cc2occc2n1CC(=O)Nc1ccc(C)cc1C	-0.6%	-10.7%	?	-62.6*	3.5%
CSc1c(SCc2ccccc2)cnn(-c2ccccc2)c1=O	5.17µM*	-16.9%	-14.2%	4.4	28.4%
COc1cc(/C=N/NC(=O)c2ccc3c(c2)OCCO3)cc(Br)c1O	·	26.1%	-4.9%	22.3	·
C=CS(=O)(=O)c1ccc(Oc2ccc(S(=O)(=O)C=C)cc2)cc1	6.51µM*	3.98µM*	?	-101.6*	?
Cc1ccc(OCCNC(=O)c2cc(C3CC3)nc3c2cnn3C(C)C)cc1	·	-29.3%	12.6µM*	0.0	·
c1ccc2c(N3CCCCC3)nc(N3CCCCC3)nc2c1	?	?	-24.3%	-37.9	25.6%
CN(C)c1ccc(C(=O)N[C@H]2CC[C@@]34CCCN3C(=O)CCC[C@H]4[C@H]2Cc2ccccc2)cc1	·	·	·	-32.3	·
NC1(N)OC(CN2C(=O)C3=C(CCCC3)C2=O)CS1 (centres undefined)	·	·	·	·	-6.2%
CC(C)n1cnnc1SCC(=O)Nc1cccc(S(=O)(=O)N(C)c2ccccc2)c1	·	-15.7%	?	-37.5	·
Nc1ncnc2c1ncn2C1OC(COP(=O)(O)O)C(O)C1O (centres undefined)	·	4.9%	6.6%	101.4	·
CCN(CC)S(=O)(=O)c1ccc(N2CCOCC2)c(NS(=O)(=O)c2ccc(C(C)C)cc2)c1	-13.9%	65.4%	-8.9%	-24.4	-1.7%
SMILES	Lassa entry inh	FMDV antiviral	HCV inhibitor	HCMV antiviral	Marburg entry inh
Cc1ccc(C(=O)N/N=C/c2cc(C)n(-c3ccc(Br)cc3)c2C)cc1[N+](=O)[O-]	-18.0%	4.4%	20µM*	-28.5	?
Cc1cc(C)c(C)c(OCC(=O)NCC2CCCO2)c1 (centres undefined)	8.2%	18.9%	1.4%	17.5	-4.6%
COc1cccc(OCc2cc(C(=O)N(C)CCOc3ccc(C)cc3)no2)c1	·	0.0%	11.2µM*	14.7	·
CC(C)(C)c1nc2ccc(NS(=O)(=O)c3ccc(F)c(F)c3F)cc2[nH]1	-11.8%	-9.7%	-5.0%	-66.2*	-0.2%[46.1 µM]
O=C(NC1CCCCC1)c1ccc(S(=O)(=O)NCc2ccco2)cc1	-17.3%	26.2%	12.1%	89.2	3.4%
O=C(C1CCN(S(=O)(=O)c2cccs2)CC1)N1CCCC(C(F)(F)F)C1 (centres undefined)	-1.6%	-18.6%	18.0%	-98.4*	1.5%
Cc1[nH]n(-c2ccccc2)c(=O)c1N=Nc1ccccc1C(=O)O	·	38.9%	-11.0%	-14.4	·
Cc1cc(C(=O)CSc2nnc(-c3ccco3)o2)c(C)n1C	8.7%	18.9%	11.2µM*	-16.1	-18.2%[46.1 µM]
COc1ccc(CN2CCN(Cc3ccccc3)CC2)c(OC)c1	-19.3%[14.3 µM]	-12.8%	·	17.2	18.3µM*
COc1ccc2c(c1)CC(C(=O)NCCN1CCN(c3cccc(C)c3C)CC1)CO2 (centres undefined)	-17.8%[46.1 µM]	?	·	-6.5	·
CC(=O)NCCC(=O)Nc1cccc(S(=O)(=O)N(C)c2ccccc2)c1	20.0%	-3.1%	5.6%	-36.4	?
Cc1ccccc1NS(=O)(=O)c1ccc(C(=O)N2CCN(c3ccccn3)CC2)cc1	-19.3%[46.1 µM]	-20.0%	?	-30.6	?
O=c1c2ccccc2sn1-c1ccc(Cl)cc1Cl	·	-23.1%	·	-94.5*	·
COc1ccc(CCNCc2ccc(OCc3ccc(Cl)nc3)c(OC)c2)cc1OC	1.9%	0.0%	?	-25.4	12.6µM*
CCOC(=O)c1c(C)oc2ncnc(Nc3ccc(F)cc3Cl)c12	0.1%[46.1 µM]	5.7%	·	8.4	·
Cc1ccc(S(=O)(=O)N2CCN(c3ncnc4sccc34)CC2)cc1	·	?	6.31µM*	-84.7*	·
COc1ccc2cc3cc(C(=O)NCCN4CCN(c5ccccc5F)CC4)oc3nc2c1	?	17.8µM*	?	-29.7	12.6µM*
O=C(CSc1nc2ccccc2nc1Cc1ccccc1)Nc1ccccc1C(F)(F)F	-3.6%[46.1 µM]	-16.0%	·	-5.9	·
COc1ccc([C@]23Cc4cc(OC)c(OC)cc4[C@H](O2)C2=C(CCCC2=O)O3)cc1	·	·	·	·	6.0%[14.2 µM]
Cc1ccc(NC(=O)c2cc3c(-c4ccccc4)nn(-c4ccccc4)c3s2)cc1	18.0%[46.1 µM]	-5.8%	·	-5.8	-5.1%[46.1 µM]
CC(C)[C@@]1(NC(=O)[C@@H]2C[C@@H]3c4cccc5[nH]cc(c45)C[C@H]3N(C)C2)O[C@@]2(O)C3CCCN3C(=O)[C@H](Cc3ccccc3)N2C1=O (some centres undefined)	-39.6%	·	·	·	5.62µM*
Cc1cc(C)cc(NC(=O)CCN2C(=O)c3ccccc3Sc3ncccc32)c1	-1.8%[46.1 µM]	-5.0%	·	-60.5*	·
Cc1ccnc(NC(c2ccccc2F)c2ccc3cccnc3c2O)c1 (centres undefined)	?	-9.9%	·	-76.8*	?
COc1cc(NC(=O)c2cnc(N)o2)cc(C(=O)Nc2cccc(C(F)(F)F)c2)c1	·	17.8µM*	?	?	·
COc1ccc(Nc2cc(C(=O)NCCCN(C)C3CCCCC3)c3ccccc3n2)c(OC)c1	?	-0.1%	·	-31.8	?
O=C(CCc1ccc(S(=O)(=O)NC2CCCCC2)cc1)Nc1ccccc1	5.5%	14.6%	6.7%	-68.9*	-8.3%
Cc1[nH]c(=O)[nH]c(=O)c1S(=O)(=O)N1CCN(c2ccccc2Cl)CC1	16.4%[46.1 µM]	8.1%	·	-3.0	·
